Source: PubChem
Only some compounds are listed: those with a hit (about 3.4% of all), similar ones and a draw of the others.
Gli-Sufu block – Gli-Sufu pathway antagonism | inhibition, % at 5 µM | 340,000 compounds, 0.74% hits | AID 588413 | Sufu-KO-LIGHT fibroblasts, Gli luciferase reporter luminescence;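 active = inhibition above about 55%, limit read from the data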;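 note: 0% = DMSO-treated cells and 100% = wells with medium but no cells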
GalR3 antag – antagonists of human GalR3. O60755. inhibition, % at 3 µM. HEK293 GalR3-CNG cAMP membrane potential fluorescence; galR3 body fused to GalR1 C-terminus. 360,000 compounds, 0.44% hits. AID 651719;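 active = inhibition above the screen-wide average plus 3 SD, cut at about 13% in these data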;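 note: forskolin and galanin both at EC90 stimulate the cells; cAMP rise reported by CNG channel membrane potential dye signal; 0% = forskolin plus galanin with DMSO and 100% = forskolin alone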
FXN GAA850 act – activators of GAA850 frataxin (FXN) promoter; HEK293 lucGAA850 FXN promoter luciferase reporter, 24 h; percent of 10 µM SAHA response; activation, % at 6 µM; 360,000 compounds, 0.56% hits;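 active = activation above the average of all compounds screened plus 3 SD, cutoff fixed separately per campaign, cut at about 7.5% in these data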;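 note: 0% = DMSO wells and 100% = 10 µM SAHA wells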
COUP-TFII inh – blocks human COUP-TFII nuclear receptor | inhibition, % at 8.6 µM | 370,000 compounds, 0.7% hits | AID 686940 | P24468 | HEK293T NGFI-A luciferase reporter, luminescence;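 active = inhibition above a per-plate cutoff, mean inhibition of test wells between control levels plus 3 SD, cut at about 38% in these data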;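 note: cells cotransfected with COUP-TFII expression vector driving the NGFI-A reporter; 0% = median of COUP-TF2 test wells and 100% = reporter-only cells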
Target sequence (P24468 whole entry, looked up): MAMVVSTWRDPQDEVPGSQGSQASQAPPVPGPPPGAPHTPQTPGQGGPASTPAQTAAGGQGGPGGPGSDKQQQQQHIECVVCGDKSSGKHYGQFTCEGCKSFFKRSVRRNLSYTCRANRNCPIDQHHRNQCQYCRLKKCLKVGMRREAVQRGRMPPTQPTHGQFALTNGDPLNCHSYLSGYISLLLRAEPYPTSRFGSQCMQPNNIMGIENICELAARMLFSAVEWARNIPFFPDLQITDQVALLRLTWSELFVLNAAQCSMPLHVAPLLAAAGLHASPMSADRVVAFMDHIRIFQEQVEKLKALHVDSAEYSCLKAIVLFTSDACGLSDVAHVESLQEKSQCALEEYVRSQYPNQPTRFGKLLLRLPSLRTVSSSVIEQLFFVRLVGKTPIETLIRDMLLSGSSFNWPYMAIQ
SMARCA2 act – increases SMARCA2 function in MMTV reporter cells; activation, % at 9.1 µM; 370,000 compounds, 1% hits; MG213 cells, MMTV-luciferase reporter, dexamethasone, overnight; AID 652017; in the data active = activation above about 7.8%;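 note: 0% = vehicle wells and 100% = reference activator wells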
H9c2 protect – myocardial damage modulation in H9c2 cells | H9c2 cardiomyocytes, H2O2 injury protection, ATPLite, 2 h | protection from H2O2 cell death, % at 20 µM | 360,000 compounds, 0.63% hits;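 active = compounds giving at least 50% protection of heart cells from peroxide-induced death in the single-dose screen, raw or plate-pattern-corrected value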;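 note: 0% = DMSO wells with peroxide and 100% = DMSO wells without peroxide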
Starred values were filed as active, the others as inactive; / = no result shown.

SMILES | Gli-Sufu block | GalR3 antag | FXN GAA850 act | COUP-TFII inh | SMARCA2 act | H9c2 protect
C=CCN1C(=O)/C(=C2\SC(N3CCOCC3)=NC2=O)c2cc(Br)ccc21 | -6 | -1 | 2 | 0 | 3 | 76*
C#CCOC(=O)Nc1cc(C)n(-c2ccccc2)n1 | -7 | -3 | 1 | 11 | 2 | -5
CC(C)(C)c1ccc(OCCCC(=O)NNC(=O)c2ccccc2O)cc1 | -23 | -6 | -4 | -9 | -4 | 52*
CN(Cc1ccccc1)C(=O)OCc1cn(Cc2ccc(F)c(F)c2)nn1 | / | / | / | -9 | -3 | /
O=C1CCC[C@H]2C[C@H](NCc3ccc(Cl)c(Cl)c3)CC[C@]23CCCN13 | / | / | / | 8 | / | /
O=NNc1nc2ccccc2n1Cc1ccccc1 | -15 | -10 | 2 | 6 | 0 | 72*
CCn1cc(CNC(=O)c2cc(COc3ccc(F)cc3Cl)on2)cn1 | 3 | -3 | -2 | 17 | -4 | -12
O=C1CC(c2cccs2)Sc2nc3ccccc3n21 (stereo not drawn) | 7 | -4 | 4 | -61 | 7 | -8
COc1ccc(Nc2nc(N)c([N+](=O)[O-])c(N3CCCC3)n2)cc1 | 4 | -4 | 0 | -3 | 1 | 2
CN(CC(=O)NCCc1ccc(F)cc1)Cc1cccs1 | -3 | 0 | 4 | -11 | 7.8* | -4
S=c1[nH]nc(C2CCCCC2)n1/N=C/c1cccc(Cl)c1Cl | 7 | -4 | 5 | 16 | -3 | -14
O=C(Nc1nnc(-c2cccs2)o1)c1cccc(Oc2ccccc2)c1 | 3 | 0 | 1 | 19 | -2 | 53*
CN1CCCc2cc3c(C(F)(F)F)cc(=O)oc3nc21 | 96* | 0 | 1 | 0 | -1 | 13
COC(=O)[C@]12CCCCC=C1N(Cc1ccc(OC)cc1)C(=O)[C@@H]2CC(=O)NCc1ccc(C)o1 | / | / | / | -6 | 0 | /
COCCCNc1nc2cc(OC)c(OC)cc2c2nc(-c3ccccc3)nn12 | 4 | -2 | -3 | 21 | 0 | 56*
CCOC(=O)c1c(C)[nH]c(O)c1C=Nc1ccc(Cl)cc1 | -14 | 1 | -2 | 12 | 0 | 52*
CN1C2=NC(c3ccc4ccccc4c3)CC(=O)N2/C(=C\c2ccccc2)C1c1ccccc1C(F)(F)F (stereo not drawn) | / | / | / | 21 | / | /
COc1cc(-c2cc(NC=O)c3ncc(-c4cccc(C(F)(F)F)c4)n3c2)cc(OC)c1OC | / | 4 | 1 | 2 | -1 | 59*
CCOc1ccc(CCNC(=O)C2CCCCC2)cc1OCC | / | / | / | 18 | / | /
COC(=O)c1ccc(COc2ccc(/C=C(\C#N)c3nc4ccccc4[nH]3)cc2OC)o1 | -9 | -5 | -5 | -9 | 2 | 70*
COc1cccc(Nc2nc(-c3sc(NC(=O)c4ccco4)nc3C)cs2)c1 | -10 | -2 | -2 | -5 | 5 | 50*
COc1ccccc1-c1cc(NC(C)=O)c2ncc(-c3cccc(C(C)=O)c3)n2c1 | / | -4 | 3 | -8 | -4 | 52*
O=C(Cn1[nH]c(=O)c2ccccc2c1=O)OCC(=O)N1CCc2ccccc2C1 | -7 | -3 | 0 | 8 | -1 | 90*
Cc1cc(C(=O)N/N=C/c2cc(Br)cc(Br)c2OC(=O)c2cccc(F)c2)n[nH]1 | 16 | -6 | 0 | 1 | -2 | 83*
CCOC(=O)c1cc(-c2ccc(/C=N\n3cnnc3)o2)ccc1Cl | 30 | 0 | 1 | -4 | 1 | 67*
SMILES | Gli-Sufu block | GalR3 antag | FXN GAA850 act | COUP-TFII inh | SMARCA2 act | H9c2 protect
COCCNC(=O)c1onc(CSc2ccccc2)c1C(=O)NCCOC | 6 | -8 | 2 | 0 | 2 | 1
COc1ccc(Br)cc1C(=O)Nc1cccc(NC(=O)c2ccco2)c1 | 1 | -5 | 1 | 15 | -3 | 64*
O=C(NC1CCCCC1)c1nn2c(C(F)(F)F)cc(-c3ccco3)nc2c1Br | 17 | 4 | 3 | 19 | 0 | 5
CN1C(c2ccccc2)CC(C)(O)CC1c1ccccc1 (stereo not drawn) | / | -9 | / | 17 | 3 | /
C=CCN(c1ccccc1)S(=O)(=O)c1cccc(C(=O)Nc2ncccc2O)c1 | 2 | / | -1 | / | / | 0
CN1C=C/C(=C\c2cc[n+](C)c3ccccc23)c2ccccc21 | 77* | -3 | -7 | 46* | -9 | -24
O=C(Nc1ccc([N+](=O)[O-])cc1)Nc1ccc(OC(F)F)c(Cl)c1 | 58* | -7 | -11 | 19 | -6 | -14
CCOC(=O)Cc1csc(NC(=O)NC2(C(F)(F)F)Oc3ccccc3O2)n1 | 21 | -3 | 3 | -23 | -5 | 50*
COc1ccc(-c2csc(-c3ccc(O)cc3)n2)cc1 | -64 | 1 | -4 | -15 | 2 | -1
O=C(c1n[nH]c(=O)c2ccccc12)N1CCN(Cc2ccc3c(c2)OCO3)CC1 | -1 | -6 | -2 | -5 | -2 | 8
O=C(O)c1ccc(NC(=O)c2cccc(S(=O)(=O)Nc3ccc(C(=O)O)cc3)c2)cc1 | 2 | -8 | -1 | 7 | -4 | 18
COc1ccc2o/c(=N/NC(=O)c3cccs3)c(C(N)=O)cc2c1 | -7 | -4 | 6 | 3 | 0 | 54*
Cc1nc(SCc2cccc(Oc3ccccc3)c2)n[nH]1 | 4 | -4 | 4 | -19 | 1 | -21
COc1ccccc1NS(=O)(=O)c1cc(C(=O)NCCC(C)C)ccc1F | 1 | -6 | 2 | 2 | -4 | 17
O=Cc1ccc(O)c2ncccc12 | 64* | / | 1 | / | / | -7
Cn1ncc(N=Cc2ccccc2)c1C(N)=O | 0 | -4 | -1 | -14 | 1 | 7
CC(C)(C)C1CCN2CCCC(c3ccccc3)(C1)C2=O (stereo not drawn) | / | -5 | / | 6 | -4 | /
CC(C)n1c(O)c(N=Nc2ccc(Cl)nn2)c2ccccc21 | 20 | -10 | -4 | 19 | -1 | 65*
COc1ccc(C(C)=O)cc1COC(=O)Cc1n[nH]c(=O)c2ccccc12 | 1 | -6 | 2 | -8 | -1 | 72*
CC(=O)Nc1ccc(/C=N\NC(=O)c2cccc(S(=O)(=O)N(C)C)c2)cc1 | / | / | / | 5 | 3 | /
